Source: PubChem BioAssay (Broad Institute)
Rows were chosen to be rich in hits. Some 2.2% of all compounds tested hit in one or more screens of this group.
Shn3 inh set2: reduction of Shn3 3'UTR firefly luciferase signal, primary screen, Schnurri-3 inhibitor project, cell-based, Clone20 osteoblasts, set 2; Clone20 osteoblast Shn3 3'UTR firefly luciferase, 24 h; inhibition, % at 12.5 µM; 360,000 tested, 0.52% active; AID 588674, 2011;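 active = mean inhibition of at least 75% with every replicate also reaching 75%; inconclusive = mean inhibition at least 75% but some replicate below; inactive = mean inhibition below 75%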
Beta apoptosis: inhibitors of cytokine-induced beta cell apoptosis, primary screen, luminescence; INS-1E cytokine-induced death, ATP luminescence, 48 h; percent of positive-control rescue, neutral wells zero; protection from apoptosis, % (test concentration not listed); 300,000 tested, 0.8% active; AID 435005, 2010;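 active = Every replicate reaches about 75%, or at least half do and their mean reaches it too, limit read from the data; inconclusive = At least half of replicates reach the limit but their mean does not; inactive = Under half of replicates reach the limit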;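 note: higher means more ATP so stronger rescue from cytokine killing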
Calb FLC: C. albicans growth inhibition with fluconazole, primary screen, CaCi-2 strain, Alamar Blue fluorescence. 300,000 tested, 0.57% active. growth inhibition, % (no concentration beside the values). C. albicans CaCi-2 (fluconazole-resistant clinical isolate) + fluconazole, 48 h. AID 1979, 2009;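 active = growth inhibition above about 58% in most replicates, limit read from the data, passing the limit was not always enough; inconclusive = exactly half the replicates above a set limit; inactive = most replicates below a set limit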;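 note: all wells also contain fluconazole at 8 µg/ml as a sub-toxic cotreatment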
CSC inhib: cancer stem cell viability inhibitors, primary screen, luminescence; cancer stem cell-like cells viability; 300,000 tested, 1.1% active; inhibition, % at 7.5 µM; AID 2717, 2010; in the data active = inhibition above about 75%; inconclusive = no clear call, values can overlap the other calls; tested in HMLE shEcad cells
PfHsp90 yeast 2: growth inhibition of PfHsp90-expressing yeast, primary screen, antimalarial PfHsp90 inhibitor project, S. cerevisiae, BacTiter-Glo luminescence, single point, set 2; BacTiter-Glo ATP, 48 h; yeast lacking PDR1 and PDR3 efflux regulators; inhibition, % at 9.4 µM; 310,000 tested, 0.32% active;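 active = every replicate shows inhibition above about 80%, whatever the replicate mean, limit read from the data; inconclusive = mean inhibition reaches the set limit but some replicate falls short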
Hits are given with their value; 0 = inactive; ? = inconclusive; - = not tested or not shown.

SMILES	Shn3 inh set2	Beta apoptosis	Calb FLC	CSC inhib	PfHsp90 yeast 2
NC(=O)c1ccc(NC(=O)COC(=O)CC2Sc3ccccc3NC2=O)cc1 (stereo not given)	0	0	-	-	0
Nc1cc(S(=O)(=O)O)cc2ccc(S(=O)(=O)O)cc12	0	-	-	-	0
CC(C)C[C@H](N)c1nnc(S(=O)(=O)Cc2ccc(F)cc2)o1	90.2	0	0	76.9	0
CN(Cc1cccc2cnccc12)C(=O)c1cc(COc2ccc(F)cc2F)on1	0	-	0	-	0
Clc1cccc(N2CCN(CCCN3CCN(c4ccccc4)CC3)CC2)c1	0	-	-	-	0
Cc1cc(C)cc(N2C(=O)CC(Sc3nnnn3-c3ccccc3)C2=O)c1 (stereo not given)	88	0	0	-	0
S=c1[nH]nc(CCCc2n[nH]c(=S)o2)o1	0	0	0	0	0
COc1ccc(Br)cc1/C=C/C(=O)c1ccc(NC(C)=O)cc1	97	0	-	0	0
COCCSc1nnc(NC(=O)C2CC(=O)N(c3ccc(C)cc3)C2)s1 (stereo not given)	0	0	99	0	0
O=C(COC(=O)c1ccc(F)c(S(=O)(=O)N2CCOCC2)c1)NC1CC1	0	0	-	0	0
O=C(N/N=C/c1ccccc1)c1c(O)c2ccccc2[nH]c1=O	0	124	0	0	0
O=C(Nc1cc2c3c(c1)C1CCCC1CN3CC1CCCC21)c1ccccc1 (stereo not given)	0	0	89	0	0
O=C(Nc1cc(S(=O)(=O)N2CCOCC2)ccc1N1CCCCC1)c1ccccc1Br	0	0	-	0	0
C[C@@]12C(=O)OC(=O)[C@]1(C)C1CCC2O1	94	79	-	109	0
CCN(CC(=O)Nc1ccccc1C(F)(F)F)C(=O)c1oc2ccc(OC)cc2c1C	0	0	0	0	0
Cc1onc(-c2c(Cl)cccc2Cl)c1C(=O)NNc1ccccc1	0	0	0	91	0
Cc1cnc(C(=O)OCC(=O)Nc2cc(-c3ccccc3)nn2-c2ccccc2)cn1	0	0	0	0	0
Cc1nn(-c2ccccc2)c(Cl)c1CN(C(=O)CCl)c1ccc(Cl)cc1	96.2	0	0	0	0
Cc1ccc(C)c(-c2nnc(NC(=O)c3ccco3)o2)c1	0	0	83	0	-
Cc1cc(-c2n[nH]c(=S)n2/N=C/C(Cl)=C/c2ccccc2)n[nH]1	0	0	0	0	0
Cc1ccc(O)c(C=Nc2cc(C)ccc2O)c1	0	0	0	0	0
O=C(Nc1nc2c(F)cc(F)cc2s1)c1ccccn1	88	93	0	0	0
CCN(CC)C(=O)c1ccc(S(=O)(=O)N2CCC(c3nc4ccccc4s3)CC2)cc1	0	100	0	0	0
N#CC1=C(c2ccccc2)/C(=C/c2ccccc2)OC1=O	95	0	?	0	0
O=C1c2ccccc2C(=O)c2c1cccc2-n1nnc2ccccc21	0	0	0	0	0
SMILES	Shn3 inh set2	Beta apoptosis	Calb FLC	CSC inhib	PfHsp90 yeast 2
CCCN1CCN(C(=O)c2ccc(S(=O)(=O)N(C)c3ccccc3OC)cc2)CC1	0	-	-	-	-
N/C(Cc1ccc(Cl)cc1Cl)=N\OC(=O)c1ccccc1	0	0	118	0	-
Cc1nc2ccccc2c(-c2ccccc2)c1CC(=O)O	0	0	0	0	0
C=CCN1C(=O)N/C(=C/c2ccc(N3CCOCC3)o2)C1=O	-	109	0	0	-
CC(C)c1ccc(-c2nc3ccccc3s2)cc1	88	0	0	0	0
C=CCN=C1S/C(=C\c2ccc(N(C)C)cc2)C(=O)N1CC=C	0	0	0	0	0
O=C(N[C@H]1C/C=C\C[C@H](CC(=O)N(CCO)Cc2ccccc2)C(=O)N[C@@H](c2ccccc2)COC1=O)OCC1c2ccccc2-c2ccccc21	0	-	-	-	0
Cc1cccc(-n2nc3c([n+]2[O-])CCc2nonc2-3)c1C	0	0	0	0	0
FC(F)(F)c1cnc(NNC(=S)Nc2ccc(Cl)cc2)c(Cl)c1	0	93	0	0	0
CC(C)(C)c1ccc(-n2nc(C#N)c(Cl)cc2=O)cc1	98	-	86	-	100
O=C(Cn1nc(C(=O)O)c2ccccc2c1=O)Nc1ccc2c(c1)C(=O)c1ccccc1C2=O	-	0	0	0	-
O=C(COc1ccccc1)NC1CCCCCCC1	0	0	0	0	0
CC1=NN(C(N)=S)C(=O)C1N=Nc1cccc(Cl)c1C (stereo not given)	0	0	0	0	0
O=C(Cc1ccc(O)cc1)N/N=C/c1cccnc1	0	0	101.7	0	0
CCCCN(Cc1ccco1)S(=O)(=O)c1ccc(-c2ccc(=O)[nH]n2)s1	0	0	0	0	0
Cc1ccn2c(Nc3ccccc3)c(-c3ccccn3)nc2c1	0	96	0	81	0
CN1CCC(n2[nH]c(-c3ccccc3)c(Cc3ccccc3)c2=O)CC1	0	-	-	-	0
O=C(c1ccc2c(=O)n(C3CCCC3)c(=S)[nH]c2c1)N1CCc2ccccc21	0	0	0	0	109.0
Cc1ccc(NC(=O)c2ccc(Cl)c(N3C(=O)C=CC3=O)c2)cc1	92	0	0	79	124
CC(C)(c1cc(Br)c(O)c(Br)c1)c1cc(Br)c(O)c(Br)c1	0	0	-	103	?
O=C(NC1CCCCC1)C(c1cccnc1)N(C(=O)CCl)c1ccc(F)cc1 (stereo not given)	0	0	0	99	0
COc1cc(CN2CCc3ccccc3C2)ccc1O	95.4	141.8	0	0	0
Oc1c(Br)cc(/C=N/Nc2ccc(Cl)nn2)cc1Br	0	0	0	0	0
CCCCN(Cc1ccccc1)C(=O)C1CCC(=O)N(CCc2ccccn2)C1 (stereo not given)	0	0	0	0	0
Cc1nn(-c2ccccc2)c(C)c1/C=N/n1c(-c2ccc(C(C)(C)C)cc2)n[nH]c1=S	0	0	0	80.2	0
SMILES	Shn3 inh set2	Beta apoptosis	Calb FLC	CSC inhib	PfHsp90 yeast 2
COc1cccc(/C=N/NC(=O)CNC(=O)/C=C\c2ccccc2)c1O	90	0	0	0	0
CCCC(/C=C/c1ccc(OC(C)=O)cc1)=C1/c2ccccc2C(=O)N1c1ccccc1	0	0	-	112.0	0
CCOC(=O)c1c(-c2ccccc2)oc2ccc(OC(C)C(=O)O)cc12 (stereo not given)	0	0	0	0	0
O=C(NCC1CCCO1)c1cc2ccccc2cc1O (stereo not given)	0	0	0	0	-
CC(C)(C)n1ncc2c(=O)n(Cc3cccc(Cn4cnc5c(cnn5C(C)(C)C)c4=O)c3F)cnc21	89	87	-	-	0
CCCOc1ccc(/C=N/NC(=S)Nc2ccccc2[N+](=O)[O-])c(O)c1	-	108	0	89	-
